SMILES strings stand for the structures. Hit rate of the full screen: of about 39,000 compounds, about 3,300 (8.5%) were called active. The sample as a whole holds a higher share of actives than the screen did.

The test system of this test is HepG2. Briefly: cytotoxicity call (relative viability < 0.9). The note with it: 10 µM.
Consider `C[C@H]1CN([C@@H](C)CO)C(=O)c2cccc(NS(=O)(=O)c3ccc(F)cc3)c2O[C@H]1CN(C)S(=O)(=O)c1ccc(F)cc1`, for which the cytotoxicity call was “inactive”.

Regarding `Nn1c(-c2ccncc2)n[nH]c1=S`, the cytotoxicity call was “inactive”.

As for `C[C@@H]1CCCCO[C@@H](CN(C)S(=O)(=O)c2cn(C)cn2)[C@H](C)CN([C@@H](C)CO)C(=O)c2cc(NC(=O)Nc3cccc4ccccc34)ccc2O1`, the cytotoxicity call is “inactive”.

For the compound `C[C@H]1CCCCO[C@@H](CN(C)C(=O)NC2CCCCC2)[C@@H](C)CN([C@@H](C)CO)C(=O)c2cc(NC(=O)Nc3ccc(C(F)(F)F)cc3)ccc2O1`, the cytotoxicity call was “active”.

Take `Cn1nnnc1-c1ccc(N)cc1`: the cytotoxicity call was “inactive”.

Regarding `CN1C(=O)c2cc(NC(=O)Cc3cccs3)ccc2OC[C@H]2O[C@@H](CC(=O)NCc3ccc(-c4ccccc4)cc3)CC[C@@H]21`, the cytotoxicity call was “inactive”.

Take `COc1cc(-c2ccc(NN=C3C=Cc4c(S(=O)(=O)O)cc(S(=O)(=O)O)c(N)c4C3=O)c(OC)c2)ccc1NN=C1C=Cc2c(S(=O)(=O)O)cc(S(=O)(=O)O)c(N)c2C1=O`: the cytotoxicity call was “active”.

On to `C[C@@H]1CN([C@H](C)CO)C(=O)c2cc(NC(=O)c3ccncc3)ccc2O[C@H]1CN(C)Cc1ccc(-c2ccccc2)cc1`, for which the cytotoxicity call is “active”.

Consider `Cc1ccc(S(=O)(=O)Nc2ccc3c(c2)C(=O)N([C@@H](C)CO)C[C@H](C)[C@@H](CN(C)C(=O)NC2CCCCC2)OCCCC[C@H](C)O3)cc1`, for which the cytotoxicity call was “active”.

`C[C@@H]1CN([C@@H](C)CO)C(=O)c2cc(N(C)C)ccc2O[C@@H](C)CCCCO[C@H]1CN(C)Cc1ccc(C(=O)Nc2ccccc2N)cc1`: the cytotoxicity call was “inactive”.

Turning to `CNC[C@@H]1OCCCC[C@H](C)Oc2ccc(NC(=O)Nc3ccc(C(F)(F)F)cc3)cc2C(=O)N([C@@H](C)CO)C[C@@H]1C`, the cytotoxicity call was “inactive”.

For `C[C@H](CO)N1C[C@H](C)[C@@H](CN(C)Cc2ccc(Cl)c(Cl)c2)Oc2ccc(NS(=O)(=O)c3ccc(F)cc3)cc2CC1=O`, the cytotoxicity call was “inactive”.

Turning to `CS(=O)(=O)c1ncc(Cl)c(C(=O)NCCc2ccc(S(N)(=O)=O)cc2)n1`, the cytotoxicity call is “inactive”.

On to `CCCNC(=O)Nc1ccc2c(c1)C(=O)N(C)C[C@@H](OC)[C@@H](C)CN(Cc1ccc(-c3ccccn3)cc1)[C@@H](C)CO2`, for which the cytotoxicity call is “inactive”.

`COc1ccc(NC(=O)Nc2ccc3c(c2)C(=O)N([C@@H](C)CO)C[C@@H](C)[C@H](CN(C)Cc2ccc(C(F)(F)F)cc2)OCCCC[C@H](C)O3)cc1`: the cytotoxicity call is “inactive”.

As for `Cc1noc(C)c1S(=O)(=O)N(C)C[C@H]1Oc2ccc(NC(=O)Cc3cn(C)c4ccccc34)cc2CC(=O)N([C@H](C)CO)C[C@@H]1C`, the cytotoxicity call is “inactive”.

With `C[C@@H]1CN([C@@H](C)CO)C(=O)Cc2cc(NC(=O)C3CC3)ccc2O[C@@H]1CN(C)S(=O)(=O)c1ccccc1`, the cytotoxicity call is “inactive”.

With `C[C@@H]1CCCCO[C@H](CN(C)C(=O)Nc2ccc(C(F)(F)F)cc2)[C@@H](C)CN([C@@H](C)CO)C(=O)c2cc(NC(=O)Cc3ccccc3)ccc2O1`, the cytotoxicity call is “inactive”.

In the case of `Cc1c(C)n2c3c(=O)n(C)c(=O)n(C)c3nc2n1CCN1CCOCC1`, the cytotoxicity call was “inactive”.

`C[C@@H]1CCCCO[C@H](CN(C)Cc2ccc(C(=O)Nc3ccccc3N)cc2)[C@@H](C)CN([C@H](C)CO)C(=O)c2cc(NC(=O)c3ccccc3)ccc2O1`: the cytotoxicity call was “active”.

Turning to `Nc1ncnc2nc[nH]c12`, the cytotoxicity call is “inactive”.

As to `Cc1noc(C)c1NC(=O)N(C)C[C@@H]1OCCCC[C@H](C)Oc2ccc(NS(=O)(=O)c3ccccc3)cc2C(=O)N([C@@H](C)CO)C[C@H]1C`, the cytotoxicity call was “inactive”.

For `CCCN(C)C[C@H]1Oc2cc(C#Cc3ccccc3OC)ccc2S(=O)(=O)N([C@@H](C)CO)C[C@H]1C`, the cytotoxicity call is “inactive”.

Regarding `Cc1ccc(S(=O)(=O)NCCC(=O)N2CCOCCOCCOCC2)cc1`, the cytotoxicity call was “inactive”.

In the case of `CC(C)NC(=O)Nc1ccc2c(c1)C(=O)N([C@@H](C)CO)C[C@H](C)[C@H](CN(C)Cc1ccc(C(F)(F)F)cc1)OCCCC[C@H](C)O2`, the cytotoxicity call is “inactive”.

Regarding `COc1ccc(S(=O)(=O)N(C)C[C@@H]2Oc3cc(-c4ccccc4OC)ccc3S(=O)(=O)N([C@@H](C)CO)C[C@@H]2C)cc1`, the cytotoxicity call is “inactive”.

Regarding `COc1ccc(S(=O)(=O)N(C)C[C@@H]2Oc3ncc(C#Cc4ccccc4)cc3C(=O)N([C@H](C)CO)C[C@@H]2C)cc1`, the cytotoxicity call was “inactive”.

Consider `C[C@@H]1CN([C@@H](C)CO)C(=O)CCCn2nncc2CO[C@H]1CN(C)C(=O)Nc1ccc(C(F)(F)F)cc1`, for which the cytotoxicity call is “inactive”.

As to `COc1cc(-c2coc3cc(O[C@@H]4O[C@H](CO)[C@@H](O)[C@H](O)[C@H]4O)c(OC)c(O)c3c2=O)cc(O)c1OC`, the cytotoxicity call is “inactive”.

Take `CC(C)NC(=O)N[C@H]1C=C[C@H](CC(=O)NCCCN(C)C)O[C@@H]1CO`: the cytotoxicity call is “inactive”.

For the compound `C[C@@H]1CN([C@H](C)CO)C(=O)c2cc(NC(=O)Nc3ccc4c(c3)OCO4)ccc2O[C@@H](C)CCCCO[C@H]1CN(C)Cc1ccc(C(F)(F)F)cc1`, the cytotoxicity call is “active”.

`COc1ccc(S(=O)(=O)Nc2ccc3c(c2)CC(=O)N([C@H](C)CO)C[C@@H](C)[C@H](CN(C)S(=O)(=O)c2ccccc2)O3)cc1`: the cytotoxicity call is “inactive”.

`CCCC(C(=O)OCCN(CC)CC)(c1ccccc1)c1ccccc1.Cl`: the cytotoxicity call was “active”.

Turning to `C[C@@H]1CCCCO[C@H](CN(C)S(=O)(=O)c2cn(C)cn2)[C@@H](C)CN([C@@H](C)CO)C(=O)c2cc(NC(=O)CCCN(C)C)ccc2O1`, the cytotoxicity call was “inactive”.

For `COc1ccc(CN(CCN(C)C)c2ncccn2)cc1.Cl`, the cytotoxicity call is “inactive”.

In the case of `Cc1noc(C)c1S(=O)(=O)N(C)C[C@@H]1Oc2ccc(NS(C)(=O)=O)cc2CC(=O)N([C@H](C)CO)C[C@@H]1C`, the cytotoxicity call is “inactive”.

Take `C[C@H](CO)N1C[C@H](C)[C@@H](CN(C)Cc2ccc(Cl)c(Cl)c2)Oc2ccc(NS(=O)(=O)c3ccccc3)cc2CC1=O`: the cytotoxicity call is “inactive”.

In the case of `C[C@@H]1CN([C@H](C)CO)C(=O)c2cc(NS(C)(=O)=O)ccc2O[C@@H](C)CCCCO[C@H]1CN(C)CC1CC1`, the cytotoxicity call was “inactive”.

With `C[C@@H]1CCCCO[C@@H](CN(C)Cc2ccc(Cl)c(Cl)c2)[C@H](C)CN([C@H](C)CO)C(=O)c2cc(NC(=O)Cc3ccccc3)ccc2O1`, the cytotoxicity call was “inactive”.

On to `FC(F)(F)c1ccc(CSc2c[nH]c3ccccc23)cc1`, for which the cytotoxicity call was “inactive”.

As to `C[C@H](CO)N1C[C@H](C)[C@H](CN(C)Cc2ccc(C(=O)Nc3ccccc3N)cc2)OCc2cnnn2CCCC1=O`, the cytotoxicity call was “inactive”.

For the compound `CC(C)Oc1ccc(Cl)cc1CN`, the cytotoxicity call was “inactive”.

Turning to `C[C@@H]1CN([C@H](C)CO)C(=O)c2cc(NC(=O)Cc3ccccc3)ccc2O[C@H]1CN(C)Cc1ccc(C(F)(F)F)cc1`, the cytotoxicity call was “inactive”.

As for `COc1ccc(CN(C)C[C@H]2Oc3ccc(NC(=O)Cn4cnnn4)cc3CC(=O)N([C@H](C)CO)C[C@@H]2C)cc1`, the cytotoxicity call is “inactive”.

In the case of `C[C@@H]1CN([C@@H](C)CO)C(=O)c2cc(NC(=O)Nc3ccccc3)ccc2O[C@@H](C)CCCCO[C@H]1CN(C)C(=O)CCC(F)(F)F`, the cytotoxicity call was “inactive”.

With `CC(C)n1c(=S)[nH]c2ccccc21`, the cytotoxicity call is “active”.

Consider `O=C(C[C@H]1C[C@H]2c3cc(NC(=O)c4ccc5c(c4)OCO5)ccc3O[C@H]2[C@@H](CO)O1)NCCc1ccccc1`, for which the cytotoxicity call was “inactive”.

For `CN(C)C/C=C/C(=O)Nc1ccc(C(=O)Nc2cccc(Nc3ncc(Cl)c(-c4c[nH]c5ccccc45)n3)c2)cc1`, the cytotoxicity call was “active”.

Turning to `COCCN1CCCn2c(nc(CNS(C)(=O)=O)cc2=O)C1`, the cytotoxicity call is “inactive”.

`Cc1noc(C)c1S(=O)(=O)Nc1ccc2c(c1)C(=O)N([C@H](C)CO)C[C@@H](C)[C@@H](CN(C)S(=O)(=O)c1ccc(Cl)cc1)O2`: the cytotoxicity call was “inactive”.

For the compound `Cc1ccc(S(=O)(=O)N(C)C[C@@H]2Oc3cc(Br)ccc3S(=O)(=O)N([C@@H](C)CO)C[C@H]2C)cc1`, the cytotoxicity call is “inactive”.

In the case of `C[C@@H]1CN([C@H](C)CO)C(=O)c2cc(NC(=O)Nc3ccc(F)cc3)ccc2O[C@@H](C)CCCCO[C@H]1CN(C)Cc1ccc2c(c1)OCO2`, the cytotoxicity call is “active”.

Turning to `COC(=O)C1=C2CC[C@H](CO)NC(=O)N[C@@H](Cc3ccccc3)C(=O)NCc3cn(nn3)C[C@H](Cc3ccccc3)NC(=O)c3oc(c(C(=O)OC)c3C(=O)OC)CC[C@H](CO)NC(=O)N[C@@H](Cc3ccccc3)C(=O)NCc3cn(nn3)C[C@H](Cc3ccccc3)NC(=O)C(=C1C(=O)OC)O2`, the cytotoxicity call was “inactive”.

On to `CC(=O)Oc1ccc(C(c2ccc(OC(C)=O)cc2)c2ccccn2)cc1`, for which the cytotoxicity call is “inactive”.

As to `CCCOc1ccc(S(=O)(=O)NCC[C@@H]2CCCN2C)cc1-c1nc2c(CCC)nn(C)c2c(=O)[nH]1`, the cytotoxicity call is “inactive”.

For the compound `Clc1ccc(/C=N/Cc2ccc(-c3cccs3)s2)cc1`, the cytotoxicity call is “active”.

In the case of `C[C@H](CO)N1C[C@H](C)[C@@H](CN(C)Cc2ccc3c(c2)OCO3)Oc2ccc(NC(=O)Nc3ccc(C(F)(F)F)cc3)cc2CC1=O`, the cytotoxicity call was “active”.

`C[C@H]1CN([C@@H](C)CO)C(=O)Cc2cc(NC(=O)CCN3CCOCC3)ccc2O[C@@H]1CN(C)S(=O)(=O)c1cccs1`: the cytotoxicity call was “inactive”.

In the case of `CC(C)NC(=O)N(C)C[C@H]1Oc2ccc(NC(=O)Nc3ccc4c(c3)OCO4)cc2C(=O)N([C@H](C)CO)C[C@H]1C`, the cytotoxicity call was “inactive”.

On to `C[C@@H]1CN([C@H](C)CO)C(=O)c2cc(NC(=O)CCC(F)(F)F)ccc2O[C@@H](C)CCCCO[C@@H]1CN(C)S(=O)(=O)c1ccc(F)cc1`, for which the cytotoxicity call is “inactive”.

With `C[C@@H]1CN([C@@H](C)CO)C(=O)c2cc(NC(=O)c3ccccc3)ccc2O[C@@H](C)CCCCO[C@@H]1CN(C)S(=O)(=O)c1cccs1`, the cytotoxicity call was “inactive”.

For the compound `C[C@@H]1CN([C@H](C)CO)C(=O)c2cc(NC(=O)Nc3ccc(F)cc3)ccc2O[C@@H]1CN(C)S(C)(=O)=O`, the cytotoxicity call is “inactive”.

In the case of `C[C@@H]1CN([C@H](C)CO)C(=O)c2cc(NC(=O)Cc3ccccc3)ccc2O[C@@H](C)CCCCO[C@H]1CN(C)Cc1ccc(C(F)(F)F)cc1`, the cytotoxicity call was “active”.

As for `C[C@@H]1CN([C@H](C)CO)C(=O)c2cc(NC(=O)CCCN(C)C)ccc2O[C@@H]1CN(C)S(=O)(=O)c1ccccc1`, the cytotoxicity call is “inactive”.

`COc1ccc(S(=O)(=O)Nc2ccc3c(c2)C(=O)N([C@H](C)CO)C[C@H](C)[C@H](CN(C)C(=O)Nc2ccc(C(F)(F)F)cc2)OCCCC[C@@H](C)O3)cc1`: the cytotoxicity call was “inactive”.

For the origin of these results see the antibiotic and cytotoxicity screens of Wong et al. (2023).
